Assay results as given in PubChem BioAssay AID1159580 (chemical genetic matrix, 2015).
Out of some 5,500 compounds screened, about 2,000 (36%) were called active. About 18% were inconclusive and are not listed. Rule as the data show it: active = normalized growth mostly below about 0.91 (no sharp cut-off); inconclusive = no clear call, values can overlap the other calls; inactive = mostly above about 0.92. This is one part of the list.

Assay: chemical genetic growth profiling, strain panel (AID 1159580);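 also: tested at 20 µM; growth read once vehicle control cultures reached saturation at 30 °C; 1 = growth at the plate median or of vehicle wells; lower values mean less growth of the strain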
Details: S. cerevisiae deletion strains, growth OD

Measured: normalized growth

Cc1csc(NC(=O)Nc2ccc(C(F)(F)F)cc2)c1
inactive: locus YAR019C, strain CDC15, hits give low values 0.971 | locus YBL105C, strain PKC1, hits give low values 0.98 | locus YBR135W, strain CKS1, hits give low values 0.963 | locus YBR136W, strain MEC1, hits give low values 0.98 | locus YBR160W, strain CDC28, hits give low values 0.975 | locus YDL017W, strain CDC7, hits give low values 0.977 | locus YDL028C, strain MPS1, hits give low values 0.981 | locus YDL101C, strain DUN1, hits give low values 1.02 | locus YDL108W, strain KIN28, hits give low values 0.973 | locus YDL132W, strain cdc53, hits give low values 0.97 | locus YDL214C, strain PRR2, hits give low values 0.783 | locus YDR052C, strain DBF4, hits give low values 0.989 | locus YDR054C, strain cdc34, hits give low values 0.95 | locus YDR226W, strain ADK1, hits give low values 0.975 | locus YDR477W, strain SNF1, hits give low values 0.804 | locus YER123W, strain YCK3, hits give low values 0.735 | locus YER133W, strain GLC7, hits give low values 0.848 | locus YFL009W, strain cdc4, hits give low values 0.97 | locus YFL029C, strain CAK1, hits give low values 0.958 | locus YFR003C, strain YPI1, hits give low values 0.972 | locus YFR019W, strain FAB1, hits give low values 0.801 | locus YFR028C, strain CDC14, hits give low values 0.951 | locus YGR040W, strain KSS1, hits give low values 0.848 | locus YGR052W, strain FMP48, hits give low values 0.946 | locus YGR092W, strain DBF2, hits give low values 0.781 | locus YHR030C, strain SLT2, hits give low values 0.891 | locus YHR079C, strain IRE1, hits give low values 0.876 | locus YHR082C, strain KSP1, hits give low values 0.893 | locus YIL147C, strain SLN1, hits give low values 0.978 | locus YJL095W, strain BCK1, hits give low values 0.896 | locus YJL128C, strain PBS2, hits give low values 0.932 | locus YJL157C, strain FAR1, hits give low values 0.718 | locus YJR016C, strain ILV3, hits give low values 0.978 | locus YJR066W, strain TOR1 (second series), hits give low values 0.848 | locus YJR066W, strain TOR1, hits give low values 0.935 | locus YKL048C, strain ELM1, hits give low values 0.928 | locus YKL067W, strain YNK1, hits give low values 0.805 | locus YKL101W, strain HSL1, hits give low values 0.821 | locus YKL193C, strain SDS22, hits give low values 0.969 | locus YKL203C, strain TOR2, hits give low values 0.907 | locus YLR403W, strain SFP1, hits give low values 0.704 | locus YML070W, strain DAK1, hits give low values 0.755 | locus YMR001C, strain CDC5, hits give low values 0.966 | locus YMR205C, strain PFK2 (second series), hits give low values 0.832 | locus YMR277W, strain FCP1, hits give low values 0.965 | locus YNL006W, strain LST8, hits give low values 0.99 | locus YNL020C, strain ARK1, hits give low values 0.753 | locus YNL161W, strain CBK1, hits give low values 0.982 | locus YNL183C, strain NPR1, hits give low values 0.878 | locus YNL207W, strain RIO2, hits give low values 0.965 | locus YNL222W, strain SSU72, hits give low values 0.967 | locus YNL307C, strain MCK1 (second series), hits give low values 0.708 | locus YOL078W, strain AVO1, hits give low values 0.964 | locus YOL136C, strain PFK27, hits give low values 0.739 | locus YOR061W, strain CKA2, hits give low values 0.714 | locus YOR119C, strain RIO1, hits give low values 0.928 | locus YOR231W, strain MKK1, hits give low values 0.864 | locus YOR329C, strain SCD5, hits give low values 0.978 | locus YPL031C, strain PHO85, hits give low values 0.773 | locus YPL153C, strain RAD53, hits give low values 0.868 | locus YPL204W, strain HRR25, hits give low values 0.902 | locus YPL209C, strain IPL1, hits give low values 0.958 | locus YPR025C, strain CCL1, hits give low values 0.963 | locus YPR106W, strain ISR1, hits give low values 0.971 | locus YPR111W, strain DBF20, hits give low values 0.966 | strain NNK1, hits give low values 0.971 | strain TSCII, hits give low values 0.968
active: locus YHR205W, strain SCH9, hits give low values 0.453 | locus YLR113W, strain HOG1, hits give low values 0.803 | locus YLR133W, strain CKI1, hits give low values 0.675 | locus YPL256C, strain CLN2, hits give low values 0.857
